IL-1B inflam inh: qHTS for Inhibitors of Inflammasome Signaling: IL-1-beta AlphaLISA Primary Screen; activity change, % at 57.5 µM; THP-1 LPS/ATP IL-1B secretion, AlphaLISA, 16 h; stronger effect = lower value; AID 743279, 2014; hit rate 4.7% among 360,000; in the data active means activity change below about -50%; inconclusive means mostly about -30% to -49%
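THP-1 cells pretreated 1 hr with compounds (up to 57.5 uM final), then stimulated with LPS (250 ng/mL final) plus ATP (1.25 mM final); secreted IL-1B measured by AlphaLISA after 16 hr, decreased signal indicating inhibition.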
TDP1 cell CPT: qHTS for Inhibitors of human tyrosyl-DNA phosphodiesterase 1 (TDP1): qHTS in cells in presence of CPT; hit rate 12% among 420,000; chicken DT40 Tdp1-/-;hTDP1 cells + 20 nM CPT, ATP luminescence, 48 h; Potency, µM (highest dose often 46.2 µM), most hits filed as inhibitors; further: nearly all actives have a fitted effect of over 55% in size
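Chicken DT40 Tdp1-/- cells stably complemented with human TDP1 were seeded at 400 cells/well in medium containing 20 nM camptothecin, exposed to pin-transferred compounds, and grown at 37 °C for at least 48 hr. Viability was read as ATP luminescence.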
HT1080NT lethal: qHTS for induction of synthetic lethality in tumor cells producing 2HG: qHTS for the HT-1080-NT fibrosarcoma cell line. HT-1080-NT fibrosarcoma viability, CellTiter-Glo ATP luminescence, 48 h. Potency, µM (titrated, usually from 46.1 µM), usual class: cytotoxic. hit rate 1.6% among 360,000;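 further: NT is the 2HG producing partner of a matched IDH1 knockdown line; nearly all actives have a fitted effect of over 55% in size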
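Luminescent CellTiter-Glo readout after 48 hours of compound exposure at 37 degrees C defined viability of HT-1080-NT cells. Activity was normalized to DMSO wells and cell-free media wells; concentration-response curves were fitted and assigned curve classes.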
ELG1 DNA repair: qHTS screen for small molecules that inhibit ELG1-dependent DNA repair in human embryonic kidney (HEK293T) cells expressing luciferase-tagged ELG1. HEK293T ELG1-luciferase reporter, luminescence, 16 h; DNA damage induced by 5-fluorouridine. Potency, µM (doses to about 46.1 µM), most hits filed as inhibitors. hit rate 2.3% among 330,000; further: nearly all actives have a fitted effect of over 55% in size
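Quantitative HTS, concentration-response format. 2,000 cells/well co-treated with 5-fluorouridine and compound, 16 hr in 5% CO2 at 37 °C; ONE-Glo luminescence read after 30 min.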
HT1080 IDH1KD tx: qHTS for induction of synthetic lethality in tumor cells producing 2HG: qHTS for the HT-1080-IDH1KD cell line. HT-1080 IDH1 knockdown viability, ATP luminescence, 48 h. Potency, µM (doses to about 46.1 µM), actives largely listed as cytotoxic. hit rate 2% among 360,000. AID 686971, 2013
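Viability of IDH1-knockdown HT-1080 fibrosarcoma cells was assessed by CellTiter-Glo after 48 h at 37 °C with titrated compound; concentration-effect curves were classified by fit quality and response size.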
TDP1 cell noCPT: qHTS for Inhibitors of human tyrosyl-DNA phosphodiesterase 1 (TDP1): qHTS in cells in absence of CPT; DT40 Tdp1-/- hTDP1 cells, no CPT, ATP luminescence, 48 h; Potency, µM (series often up to 46.2 µM), actives largely listed as inhibitors; hit rate 15% among 420,000; further: nearly all actives have a fitted effect of over 55% in size
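Readout: luminescence from CellTiter-Glo after 30 min in the dark at RT. Cells: DT40 Tdp1-/- with stable hTDP1, 400/well. Exposure: compounds alone, ≥48 hr, 37 °C.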
Large screens that a line does not name were inactive; ! = not confirmed by another sample. Most compounds without a hit are left out; they make up all but 19% or so of the library. Unless noted, the call rests on the fitted dose curve; in most records, active means well fitted curve in the direction sought with a large enough effect; inconclusive means small, poorly fitted or top-dose-only effect, or another doubt; inactive means no such curve, though single readings can be large; an effect the other way counts as inactive or inconclusive.

CCCOc1ccc(/C=N/Nc2cccc([N+](=O)[O-])c2)c(O)c1	IL-1B inflam inh -96, TDP1 cell CPT inconclusive, HT1080NT lethal 15µM, ELG1 DNA repair inconclusive, HT1080 IDH1KD tx 13µM, TDP1 cell noCPT inconclusive
CC(=O)c1c(O)c(C)c(O)c2c1OC1=Cc3c(c(C)nn3C)C(=O)C12C (configuration not stated)	TDP1 cell CPT 16µM, TDP1 cell noCPT 29µM (no result: ELG1 DNA repair)
COc1cccc(-c2nnc3sc(CN4CCCCC4)cn23)c1	TDP1 cell CPT 1.2µM, TDP1 cell noCPT 1.3µM (no result: IL-1B inflam inh, HT1080NT lethal, ELG1 DNA repair, HT1080 IDH1KD tx)
COc1ccccc1C(=O)NCCC(=O)N1CCN(c2ccc(C(F)(F)F)cn2)CC1	TDP1 cell CPT 23µM, TDP1 cell noCPT 21µM
COc1ccc(-c2nc(CS(=O)(=O)CC(=O)Nc3ccc(Cl)cc3)c(C)o2)cc1	TDP1 cell CPT 10µM, HT1080NT lethal inconclusive, ELG1 DNA repair inconclusive, HT1080 IDH1KD tx inconclusive, TDP1 cell noCPT 21µM
N#CCCn1c(=O)c(-c2ccc(Cl)cc2)nc2cnc(N3CCOCC3)nc21	none (no result: IL-1B inflam inh, HT1080NT lethal, ELG1 DNA repair, HT1080 IDH1KD tx)
CC(C)=CC1C(C(=O)NCCc2ccccc2)C1(C)C (configuration not stated)	TDP1 cell noCPT inconclusive (no result: ELG1 DNA repair)
O=C(O)C1C(c2ccccc2)C(C(=O)Oc2ccccc2)C1c1ccccc1 (configuration not stated)	none
Cc1ncc(CO)c2c1Oc1nc(-c3ccc(F)cc3)nc(SCC(=O)N3CCCCC3)c1C2	TDP1 cell CPT 16.4µM, TDP1 cell noCPT 9.2µM (no result: IL-1B inflam inh, HT1080NT lethal, ELG1 DNA repair, HT1080 IDH1KD tx)
CCCc1nc2nc(C)c(NS(=O)(=O)c3ccc([N+](=O)[O-])cc3)c(=O)n2[nH]1	none
Cc1ccc(C(=O)N/C(=C\c2ccc(-c3ccccc3[N+](=O)[O-])o2)C(=O)NCCCN2CCOCC2)cc1	TDP1 cell CPT 20.6µM, HT1080NT lethal inconclusive, HT1080 IDH1KD tx inconclusive, TDP1 cell noCPT inconclusive
O=C(C1CCC(C(=O)N2CCc3ccccc32)CC1)N1CCc2ccccc21 (configuration not stated)	TDP1 cell noCPT inconclusive
COc1ccc(C)cc1N1CC(C(=O)Nc2ccccc2N2CCCCC2)CC1=O (configuration not stated)	TDP1 cell CPT inconclusive, TDP1 cell noCPT 21µM
Cc1ccc(NC(=O)/C(=C\c2cccs2)NC(=O)c2ccccc2)cc1	none
CCOC(=O)c1c(NC(=O)c2cc(OC)c(OC)c(OC)c2)sc2c1CCCC2	none (no result: IL-1B inflam inh, HT1080NT lethal, ELG1 DNA repair, HT1080 IDH1KD tx)
Cc1ccc(C)c(N(CC(=O)NC2CCCCC2)C(=O)c2csnn2)c1	none
CCOC(=O)c1ccc(Nc2sc(C(=O)c3cccc([N+](=O)[O-])c3)c(N)c2C#N)cc1	TDP1 cell CPT 1µM, ELG1 DNA repair inconclusive, HT1080 IDH1KD tx inconclusive, TDP1 cell noCPT 0.73µM
CCS(=O)(=O)c1nc(S(=O)(=O)c2ccc(C)cc2)c(N2CCCC(C)C2)s1 (configuration not stated)	IL-1B inflam inh inconclusive
COc1ccc(C(C)NS(=O)(=O)Cc2ccccc2)cc1 (configuration not stated)	none
COc1ccc2[nH]c3c(c2c1)CCN1C(=O)C(CC(=O)NCC24CC5CC(CC(C5)C2)C4)C[C@H](C(=O)N2CCCCC2)[C@@]31C (some centres not stated)	IL-1B inflam inh -64, TDP1 cell CPT inconclusive, ELG1 DNA repair 13µM, TDP1 cell noCPT 18µM
CC(C)c1ccc(CCNC(=O)c2ccc([N+](=O)[O-])cc2)cc1	TDP1 cell CPT inconclusive, HT1080NT lethal inconclusive, ELG1 DNA repair 9.2µM, TDP1 cell noCPT inconclusive
Cc1c[n+]([O-])cc(C)c1[N+](=O)[O-]	none (no result: ELG1 DNA repair)
COc1ccc(C(=O)N2CCC3(CCCN(C(=O)Nc4cccc(F)c4)C3)CC2)cc1	none (no result: IL-1B inflam inh, HT1080NT lethal, ELG1 DNA repair, HT1080 IDH1KD tx)
CC1CCC(NC(=O)CCS(=O)(=O)c2ccc3c(c2)NC(=O)CS3)CC1 (configuration not stated)	none
CCCN1CCC(=O)N([C@H](CO)c2ccccc2)CC1	none
O=C1NCCN1CCNc1nc(NCc2ccccc2)nc2ccsc12	TDP1 cell CPT inconclusive, TDP1 cell noCPT inconclusive (no result: ELG1 DNA repair)
COCCn1c(=O)c(-c2ccccc2)nc2cnc(Oc3ccccc3)nc21	none (no result: IL-1B inflam inh, HT1080NT lethal, ELG1 DNA repair, HT1080 IDH1KD tx)
O=C(/C=C/c1ccc(Cl)cc1)c1ccc([N+](=O)[O-])o1	IL-1B inflam inh inconclusive, TDP1 cell CPT 1µM, HT1080NT lethal inconclusive, ELG1 DNA repair inconclusive, HT1080 IDH1KD tx 13µM, TDP1 cell noCPT 0.65µM
O=C(O)c1ccc(CN2C(=O)c3ccccc3S2(=O)=O)cc1	none
FC(F)(F)c1cc(CCN2CCNC[C@@H]2Cc2ccccc2)cc(C(F)(F)F)c1	TDP1 cell CPT 21µM, TDP1 cell noCPT inconclusive (no result: ELG1 DNA repair)
COC(=O)c1cn(-c2nc3ccccc3s2)nn1	TDP1 cell CPT inconclusive, TDP1 cell noCPT 16.4µM (no result: ELG1 DNA repair)
Cc1c(NC(=O)c2cc(-c3ccc(F)cc3)nc3ccccc23)c(=O)n(-c2ccccc2)n1C	TDP1 cell CPT inconclusive, ELG1 DNA repair 8.2µM, TDP1 cell noCPT 12µM
CCc1nc2c(OCc3ccc(C(F)(F)F)cc3)cccn2c1N(C)C(C)=O	TDP1 cell CPT inconclusive, TDP1 cell noCPT inconclusive (no result: ELG1 DNA repair)
CCOC(=O)/C(=N\Nc1ccccc1)S(=O)(=O)c1ccccc1	ELG1 DNA repair inconclusive, TDP1 cell noCPT inconclusive
Cc1ccc(S(=O)(=O)N2N=C3CCCCC3C2(O)C(F)(F)F)cc1 (configuration not stated)	IL-1B inflam inh inconclusive
CC(=O)Nc1cc2c(cc1[N+](=O)[O-])-c1ccc(F)cc1C2	IL-1B inflam inh -81, TDP1 cell CPT inconclusive (no result: ELG1 DNA repair)
CCOc1ccccc1Nc1sc(C(=O)c2ccccc2)c(N)c1C(=O)Nc1ccc(F)cc1	TDP1 cell CPT inconclusive, TDP1 cell noCPT 13µM (no result: IL-1B inflam inh, HT1080NT lethal, ELG1 DNA repair, HT1080 IDH1KD tx)
COc1ccc(NC(=O)CSC2CC(=O)N(c3ccc4c(c3)OCCO4)C2=O)cc1 (configuration not stated)	TDP1 cell CPT 21µM, TDP1 cell noCPT 23µM
C=CCN1C(=O)/C(=C2/Sc3ccccc3N2C)SC1=Nc1ccccc1C	TDP1 cell CPT inconclusive, TDP1 cell noCPT inconclusive
COc1ccc(C(=O)C2CCCN(Cc3cccc4c3OCO4)C2)cc1OC (configuration not stated)	TDP1 cell CPT inconclusive, HT1080NT lethal inconclusive, TDP1 cell noCPT 9.2µM
COc1ccccc1N(CC(=O)Nc1cc(S(=O)(=O)N(C)C)ccc1C)S(=O)(=O)c1cccs1	TDP1 cell CPT inconclusive, ELG1 DNA repair 23µM, TDP1 cell noCPT inconclusive
